Among the data in PubChem BioAssay (NCI) are growth values, retold here.

Structures are written as SMILES. Where “and” joins values, the source holds several entries; their conditions need not be identical. Identical values can stand only once. About 83,000 compounds went through this panel and 20% of them were active in at least one assay; those are over-represented in the sample as a whole.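 Single-dose data. Exposure time 48 hours. Values below 10 considered active.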 Unmarked numbers belong to inactive results. Calls of active or inactive are those of the source.

Among the test systems are HCT-15 colon; HT29 colon; SNB-75 CNS; SNB-19 CNS; U251 CNS; PC-3 prostate; SK-MEL-5 melanoma; UACC-62 melanoma; LOX IMVI melanoma; SK-MEL-28 melanoma.
Test in all cases: NCI-60 one-dose screen, 48 h (100 = growth as untreated, 0 = no growth, -100 = all killed)
Common to all, as to settings: 10 µM unless noted

Consider `CCN(CC)CCNC(=O)c1ccc(NCN2C(=O)NC(c3ccccc3)(c3ccccc3)C2=O)cc1`, for which the growth in the experiment on HCT-15 colon was 113% and 105%; with HT29 colon, 108% and 112%; in the experiment with SNB-75 CNS, 103% and 97.1%; in the experiment with SNB-19 CNS it was 109% and 105%; with U251 CNS, 95.2% and 102%; with PC-3 prostate, 97.6% and 93%. Moreover, the growth in the experiment with SK-MEL-5 melanoma is 101% and 109%; with UACC-62 melanoma it was 104% and 97%; in the experiment on LOX IMVI melanoma, 95.1% and 97.6%.
For the compound `CC1CCC(=O)N1c1ccc(N)cc1` (stereo unspecified), the growth with HCT-15 colon was 108%; in the experiment with HT29 colon, 96.6%; with SNB-75 CNS, 97.4%; with SNB-19 CNS, 97.8%; with U251 CNS, 97.3%; in the experiment on PC-3 prostate it was 94.4%. Moreover, the growth in the experiment on SK-MEL-5 melanoma was 98.9%; in the experiment with UACC-62 melanoma it was 100%; in the experiment on LOX IMVI melanoma, 95.1%; with SK-MEL-28 melanoma, 107%.
For `CC(C)=NOC(C)C(=O)O` (stereo unspecified), the growth in the experiment on HCT-15 colon was 102%; with HT29 colon, 110%; with SNB-75 CNS, 97.9%; with SNB-19 CNS it was 108%; in the experiment with U251 CNS, 104%; in the experiment with PC-3 prostate, 92.9%. Besides, the results for the growth in the experiment on SK-MEL-5 melanoma, with UACC-62 melanoma and in the experiment with LOX IMVI melanoma were 107%, 89.4% and 97.4%, respectively.
As for `COc1ccc(/C=C/C(=O)O)cc1OC`, the growth was 106% and 103% in the experiment on HCT-15 colon; 106% and 97.3% in the experiment on HT29 colon; 96.5% and 103% in the experiment with SNB-75 CNS; 102% and 107% with SNB-19 CNS; 100% and 103% in the experiment on U251 CNS; 95.1% and 98.3% in the experiment on PC-3 prostate. Besides, the growth in the experiment with SK-MEL-5 melanoma is 98% and 97.9%; in the experiment on UACC-62 melanoma, 98.9% and 97.5%; in the experiment on LOX IMVI melanoma, 100% and 98.9%.
`Cc1cc2ccccc2c2cc3ccccc3cc12`: the growth in the experiment with HCT-15 colon is 82.4%; in the experiment on HT29 colon, 88.3%; in the experiment with SNB-75 CNS it was 100%; with SNB-19 CNS, 105%; with U251 CNS, 102%; in the experiment with PC-3 prostate it was 90.8%. The growth in the experiment with SK-MEL-5 melanoma is 89.8%; with UACC-62 melanoma it was 87.8%; in the experiment on LOX IMVI melanoma it was 95.4%.
Regarding `NC1=NC(c2ccccc2)N=C(Nc2ccccc2)N1` (stereo unspecified), the growth in the experiment on HCT-15 colon was 102% and 98.9%; in the experiment with HT29 colon, 62.4% and 60.7%; with SNB-75 CNS, 53.1% and 12.8%; with SNB-19 CNS it was 67% and 76%; in the experiment on U251 CNS, 42.8% and 44.5%; with PC-3 prostate, 65.1% and 70.9%. Moreover, the growth in the experiment on SK-MEL-5 melanoma was 69.6% and 35.6%; in the experiment on UACC-62 melanoma it was 89%; in the experiment on LOX IMVI melanoma, 85.8% and 83%.
In the case of `COC(=O)c1nc(N)nc(C(=O)OC)c1C(=O)c1ccc(F)cc1`, the growth in the experiment with HCT-15 colon is 103%; in the experiment with HT29 colon it was 115%; in the experiment with SNB-75 CNS, 99.1%; in the experiment on SNB-19 CNS it was 103%; in the experiment on U251 CNS it was 102%; in the experiment with PC-3 prostate it was 104%. Also, the results for the growth with SK-MEL-5 melanoma, with UACC-62 melanoma and with LOX IMVI melanoma were 103%, 105% and 98.6%, respectively.
On to `O=C(O)c1cc(=O)[nH]c(=O)[nH]1`, for which the growth in the experiment with HCT-15 colon is 102% and 97.9%; in the experiment on HT29 colon, 93.3% and 110%; in the experiment on SNB-75 CNS it was 102% and 86.4%; in the experiment on SNB-19 CNS, 111% and 104%; with U251 CNS it was 105% and 95.8%; with PC-3 prostate it was 91.4% and 80.3%. In addition, the growth is 82.6% in the experiment on SK-MEL-5 melanoma; 103% and 92.5% in the experiment with UACC-62 melanoma; 98.8% and 92.3% in the experiment with LOX IMVI melanoma.
As for `COc1ccc([N+](=O)[O-])cc1OC`, the growth was 96.3% and 98.9% in the experiment on HCT-15 colon; 112% and 101% with HT29 colon; 98% with SNB-75 CNS; 102% and 107% with SNB-19 CNS; 104% and 95.6% with U251 CNS; 94.1% and 102% in the experiment with PC-3 prostate. Also, the growth in the experiment on SK-MEL-5 melanoma was 104% and 106%; in the experiment on UACC-62 melanoma, 104% and 107%; with LOX IMVI melanoma, 98.2% and 101%.
Take `COc1ccc(-n2[nH]c3c(cnc4ccccc43)c2=O)cc1`: the growth with HCT-15 colon is 96.1% and 91.4%; in the experiment on HT29 colon, 95.1% and 93.4%; with SNB-75 CNS it was 98.1%; in the experiment on SNB-19 CNS it was 103%; in the experiment on U251 CNS it was 107%; in the experiment on PC-3 prostate it was 91.3% and 97.4%. In addition, the growth with SK-MEL-5 melanoma is 100% and 98.7%; in the experiment with UACC-62 melanoma it was 95.9% and 87.9%; with LOX IMVI melanoma, 88% and 105%.
`O=C(c1ccccc1)C1(Br)CCCCC1`: the growth with HCT-15 colon was 99.1%; in the experiment with HT29 colon, 120%; in the experiment on SNB-75 CNS, 95.2%; with SNB-19 CNS, 92%; in the experiment on U251 CNS, 95.6%; in the experiment on PC-3 prostate, 99.2%. Further, the growth was 95.7% in the experiment on SK-MEL-5 melanoma, 90.5% with UACC-62 melanoma, 86.7% in the experiment with LOX IMVI melanoma and 101% in the experiment on SK-MEL-28 melanoma.
Take `CC(C)(C)OC(=O)c1ccc(NCc2cc(O)ccc2O)cc1`: the growth with HCT-15 colon is -30.1% (active); in the experiment with HT29 colon, 73.5%; with SNB-75 CNS it was 30.5%; with SNB-19 CNS, 62.6%; in the experiment on U251 CNS, 20.5%; in the experiment on PC-3 prostate, 12.5%. For the same compound, the growth is 52.4% with SK-MEL-5 melanoma, 8.79% (active) in the experiment with UACC-62 melanoma, 24.3% in the experiment with LOX IMVI melanoma and 8.43% (active) in the experiment with SK-MEL-28 melanoma.
